Experimental data taken from publication PMC5540273 (PLoS ONE, 2017).

Columns and labels:
Settings in all cases: concentration: 1 μM, replicates: in singlicate; n = 1
AAK1 = tested on: AAK1
ABL1-nonphosphorylated = tested on: ABL1-nonphosphorylated
ABL1-phosphorylated = tested on: ABL1-phosphorylated
ABL2 = tested on: ABL2
ACVR1B = tested on: ACVR1B
ACVR1 = tested on: ACVR1
ACVR2A = tested on: ACVR2A
ACVR2B = tested on: ACVR2B
ACVRL1 = tested on: ACVRL1
ADCK3 = tested on: T1, ADCK3
T1 construct: gene CABC1

ADCK4 = tested on: ADCK4
AKT1 = tested on: AKT1
AKT2 = tested on: AKT2
AKT3 = tested on: AKT3
ALK = tested on: ALK
AMPK-alpha1 = tested on: T2, AMPK-alpha1
T2 construct: gene PRKAA1

AMPK-alpha2 = tested on: T3, AMPK-alpha2
T3 construct: gene PRKAA2

ANKK1 = tested on: ANKK1
ARK5 = tested on: T4, ARK5
T4 construct: gene NUAK1

ASK1 = tested on: T5, ASK1
T5 construct: gene MAP3K5
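Note: KINOMEscan kinase panel screen.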

| Structure (SMILES) | %Inh (AAK1) [%] | %Inh (ABL1-nonphosphorylated) [%] | %Inh (ABL1-phosphorylated) [%] | %Inh (ABL2) [%] | %Inh (ACVR1B) [%] | %Inh (ACVR1) [%] | %Inh (ACVR2A) [%] | %Inh (ACVR2B) [%] | %Inh (ACVRL1) [%] | %Inh (ADCK3) [%] | %Inh (ADCK4) [%] | %Inh (AKT1) [%] | %Inh (AKT2) [%] | %Inh (AKT3) [%] | %Inh (ALK) [%] | %Inh (AMPK-alpha1) [%] | %Inh (AMPK-alpha2) [%] | %Inh (ANKK1) [%] | %Inh (ARK5) [%] | %Inh (ASK1) [%] |
| --- | --- | --- | --- | --- | --- | --- | --- | --- | --- | --- | --- | --- | --- | --- | --- | --- | --- | --- | --- | --- |
| COc1cc(Nc2nccc(N3CCC(NC(=O)Nc4cccc(C(C)=O)c4)C3)n2)cc(OC)c1OC (centres unmarked) [GSK1379753] | 65 | 0 | 0 | 17 | 0 | 0 | 0 | 100 | 0 | 0 | 55 | 0 | 0 | 0 | 44 | 0 | 0 | 41 | 27 | 0 |
| Cc1ccc(C(=O)Nc2ccc(Nc3ccnc4cc(-c5nccs5)ccc34)cc2O)cc1.Cl [GW494702] | 4 | 57 | 12 | 12 | 0 | 18 | 0 | 19 | 0 | 1 | 34 | 12 | 6 | 0 | 0 | 20 | 0 | 21 | 14 | 9 |
| Cc1cccc(NC(=O)Nc2ccc(Oc3ncnc4ccn(C)c34)cc2)c1 | 0 | 33 | 23 | 0 | 0 | 4 | 2 | 0 | 0 | 0 | 0 | 0 | 0 | 0 | 0 | 9 | 0 | 0 | 0 | 0 |
| Cl.Cl.NCC(NC(=O)c1cc(-c2ccccc2)c(-c2ccnc3[nH]ccc23)s1)c1ccccc1 (centres unmarked) [GSK1321561] | 47 | 89 | 90 | 87 | 0 | 10 | 4 | 18 | 0 | 95.3 | 89 | 57 | 0 | 80 | 27 | 5 | 0 | 0 | 16 | 0 |
| CN(c1ccc(NC(=O)Nc2cc(C(F)(F)F)ccc2F)cc1)c1ccnc(Nc2ccc(S(N)(=O)=O)cc2)n1 [GW809893] | 9 | 98.1 | 75 | 98.5 | 1 | 0 | 0 | 14 | 4 | 0 | 7 | 17 | 11 | 9 | 73 | 27 | 19 | 78 | 1 | 0 |
| COC(=O)Nc1nc2ccc(Oc3ccc(NC(=O)Nc4cc(C(F)(F)F)ccc4F)cc3)cc2n1C.Cl [GW692089] | 0 | 98.4 | 49 | 84 | 0 | 0 | 0 | 0 | 0 | 0 | 33 | 0 | 0 | 0 | 3 | 0 | 22 | 31 | 16 | 40 |
| CCc1ccc(-c2ccc3c(c2)-c2c(cnn2C)S(=O)(=O)N3C)cc1 | 0 | 7 | 0 | 0 | 14 | 0 | 5 | 0 | 17 | 0 | 0 | 0 | 0 | 0 | 0 | 0 | 0 | 0 | 0 | 0 |
| FC(F)(F)c1ccc(/C=C/c2cncnc2Nc2ccc3[nH]c(Cc4ccccc4)nc3c2)cc1 [GW709199] | 15 | 35 | 19 | 4 | 0 | 0 | 24 | 37 | 0 | 18 | 0 | 0 | 0 | 0 | 23 | 0 | 3 | 0 | 6 | 0 |
| Cc1ccc(S(=O)(=O)Nc2ccc(Nc3nccc(Nc4cccc5[nH]ncc45)n3)cc2)cc1 [GSK581271] | 27 | 11 | 31 | 64 | 8 | 32 | 0 | 57 | 30 | 41 | 87 | 0 | 0 | 0 | 24 | 0 | 0 | 0 | 5 | 0 |
| O=C(O)C(F)(F)F.O=C(O)C(F)(F)F.O=c1[nH]ccc2nc(N[C@@H]3CCCNC3)nc(Nc3ccc(S(=O)(=O)N4CCOCC4)cc3)c12 [GSK2177277] | 91.6 | 47 | 84 | 46 | 2 | 91.1 | 29 | 53 | 9 | 0 | 0 | 0 | 0 | 0 | 97.4 | 97.6 | 98.1 | 98.1 | 100 | 0 |
